According to PubChem BioAssay (Tox21):
“And” between values parts separate entries of the source, which are not always exact repeats. Identical values can stand only once. Results filed as inconclusive are left out. Entries that show only a call come without a potency. Where a structure was tested more than once in an assay, its records may differ in their call. The source made the active and inactive calls. Unless noted, the call rests on the fitted dose curve.

Tests used:
[1] = Nuclear factor erythroid 2-related factor 2/antioxidant responsive element (Nrf2/ARE) small molecule agonists: qHTS cell viability counter screen in human keratinocytes (AID 1919968; active means well fitted curve in the direction sought with a large enough effect in the repeat runs; an effect the other way counts as inactive or inconclusive; further: nearly all actives have a fitted effect of over 55% in size; further: potency means the concentration at half of the fitted maximal effect)
Procedure, shortened: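 KeratinoSens HaCaT cells, 1,500/well, preincubated 5 h, then exposed to compounds in DMSO for 23 h at 37 C/5% CO2. Viability read as CellTiter-Fluor fluorescence after 1 h, in the same wells as the ARE-luciferase read.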

[2] = target: Gonadotropin-releasing hormone receptor (Homo sapiens) (UniProt P30968); assay: Human gonadotropin-releasing hormone receptor (GnRHR) small molecule agonists, calcium flux assay in GnRHR-HEK293 cells (AID 1920063); further: nearly all actives have a fitted effect of over 35% in size
Procedure, shortened: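 HEK293 cells stably expressing human GnRHR were dye-loaded for 1 h at 37 C. Compound was added in agonist mode and fluorescence (Ex/Em 480/540) recorded kinetically for 3 min. Fifteen concentrations, triplicates.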

[3] = target: KiSS-1 receptor (Homo sapiens) (UniProt Q969F8); assay: Human kisspeptin (KISS1R) small molecule agonists, calcium flux assay in KISS1R-HEK293 cells (AID 1920064; active means well fitted curve in the direction sought with a large enough effect in the repeat runs; an effect the other way counts as inactive or inconclusive)
Procedure, shortened: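 HEK293 cells stably expressing human KISS1R were loaded with calcium dye for 1 h at 37 C, then given compound; fluorescence (Ex/Em 480/540) was read kinetically for 3 min. Fifteen concentrations, triplicate.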

[4] = G protein-coupled receptor (GPCR) small molecule agonists, calcium flux assay: HEK293 wild type cell line counter screen (AID 1920065)
Procedure, shortened: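 Wild-type HEK293 cells plated 18 h, loaded with calcium dye 1 h at 37 C, then compounds added in agonist mode (ATP as positive control). Kinetic fluorescence Ex/Em 480/540 recorded 3 min at 1 sec intervals; 15 concentrations, triplicate.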

[5] = p53 small molecule agonists, cell-based qHTS assay with human liver microsomes: qHTS cell viability counter screen (AID 1963579); further: nearly all actives have a fitted effect of over 45% in size
Procedure, shortened: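 Viability of p53RE-bla cells is measured as CellTiter-Glo luminescence following a 16 h, 37 C incubation with compound, liver microsomes from human donors and NADPH.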

[6] = p53 small molecule agonists, cell-based qHTS assay with rat liver microsomes: qHTS cell viability counter screen (AID 1963580); further: nearly all actives have a fitted effect of over 45% in size
Procedure, shortened: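 p53RE-bla HCT-116 cells (4,000/well) rested 5 h at 37 C, then given Tox21 compounds in DMSO with rat liver microsomes (0.5 mg/mL final) plus NADPH (0.5 mg/mL final) for 16 h at 37 C. Viability read by CellTiter-Glo luminescence after 30 min at room temperature.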

[7] = target: 5-hydroxytryptamine receptor 2A (Homo sapiens) (UniProt P28223); assay: 5-hydroxytryptamine receptor 2A (HTR2A) small molecule antagonists, cell-based qHTS assay (AID 1963586); further: nearly all actives have a fitted effect of over 45% in size
Procedure, shortened: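 Antagonist-mode intracellular calcium assay: DOI (4 nM) added after 5 min compound pre-incubation at room temperature to dye-loaded HTR2A-CHO cells. Fluorescence followed for 3 min, sampled every second.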

[8] = target: 5-hydroxytryptamine receptor 2A (Homo sapiens) (UniProt P28223); assay: 5-hydroxytryptamine receptor 2A (HTR2A) small molecule agonists, cell-based qHTS assay (AID 1963587); further: nearly all actives have a fitted effect of over 30% in size; further: potency means the concentration at half of the fitted maximal effect
Procedure, shortened: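 HTR2A-CHO cells, plated 18 h at 37 C/5% CO2, dye-loaded 1 h at 37 C; compounds in DMSO added by pin tool (agonist mode). Intracellular calcium flux read as kinetic fluorescence on FDSS over 2 min at 1 s intervals.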

[9] = target: Muscarinic acetylcholine receptor M1 (Homo sapiens) (UniProt P11229); assay: Cholinergic receptor muscarinic 1 (CHRM1) small molecule antagonists, cell-based qHTS assay (AID 1963588); further: nearly all actives have a fitted effect of over 40% in size
Procedure, shortened: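 CHRM1-CHO calcium-flux assay, antagonist mode. Cells were seeded 18 h, dye-loaded 1 h at 37 C and given compound for 5 min at RT, then acetylcholine was added at 50nM. FDSS fluorescence was read 3 min; 15 concentrations, three runs.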

[10] = target: Muscarinic acetylcholine receptor M1 (Homo sapiens) (UniProt P11229); assay: Cholinergic receptor muscarinic 1 (CHRM1) small molecule agonists, cell-based qHTS assay (AID 1963589); further: nearly all actives have a fitted effect of over 35% in size
Procedure, shortened: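 CHO cells stably expressing human CHRM1 were loaded with calcium dye for 1 h at 37 C, then compound was added in agonist mode. Intracellular calcium fluorescence was followed kinetically at 1 s intervals. Fifteen concentrations were tested in three independent runs.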

[11] = cAMP Responsive Elements (CRE) small molecule agonists, cell-based qHTS assay (AID 1963590)
Procedure, shortened: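 CRE-bla HEK 293T cells, 2,000/well in DMEM with 10% dialyzed FBS and 25 mM HEPES, pre-incubated 18 h at 37 C, then exposed to compound 3 h at 37 C. Beta-lactamase reporter read with LiveBLAzer B/G FRET substrate after 2 h at room temperature.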

[12] = target: Beta-2 adrenergic receptor (Homo sapiens) (UniProt P07550); assay: Adrenergic beta2 receptor (ADRB2) small molecule antagonists, cell-based qHTS assay (AID 1963592); further: series mostly up to about 92 µM; nearly all actives have a fitted effect of over 50% in size
Procedure, shortened: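 Cells (CHO, stable ADRB2 overexpression) incubated 18-20hr at 37C; compounds added from DMSO; agonist mix (1nM isoproterenol, 100uM IBMX, 25uM Ro-20-1724) added; 0.5hr RT; d2-cAMP and anti-cAMP-cryptate added; 1hr RT; 665/615 nm read.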

[13] = target: D(2) dopamine receptor (Homo sapiens) (UniProt P14416); assay: Dopamine D2 receptor (DRD2) small molecule agonists, cell-based qHTS assay (AID 1963594); further: nearly all actives have a fitted effect of over 35% in size
Procedure, shortened: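 HEK293 cells stably expressing DRD2 were cultured 24 h at 37 C, then given Ro20-1724 (0.1 mM final) and compounds for 10 min at room temperature. NKH477 (200nM) was then added for 30 min. cAMP was read by HTRF.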

[14] = target: D(2) dopamine receptor (Homo sapiens) (UniProt P14416); assay: Dopamine D2 receptor (DRD2) small molecule antagonists, cell-based qHTS assay (AID 1963595; active means well fitted inhibition curve with a large enough effect in the signal ratio in the repeat runs, with a control signal flat; the % refers to the signal ratio)
Procedure, shortened: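 Human DRD2 antagonist qHTS measuring cAMP by HTRF. The cells are exposed to compound for 10 min, then to NKH477 (200 nM) and quinpirole (12 nM) for 30 min at RT, with Ro20-1724 (0.1 mM) present throughout.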

[15] = p53 small molecule agonists, cell-based qHTS assay with human liver microsomes (AID 1963577);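 further: p53 response element beta-lactamase reporter cells with liver microsomes plus NADPH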
Procedure, shortened: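 HLM-supplemented p53RE-bla reporter assay: 16 h compound exposure at 37 C, microsomes and NADPH each 0.5 mg/mL final, read by fluorescence intensity.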

[16] = p53 small molecule agonists, cell-based qHTS assay with rat liver microsomes (AID 1963578)
Procedure, shortened: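 Quantitative HTS of the Tox21 10K library: p53RE-bla cells, rat liver microsomes plus NADPH at 0.5 mg/mL final each, 16 h at 37 C, beta-lactamase fluorescence detection.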

[17] = p53 small molecule agonists, cell-based qHTS assay: qHTS cell viability counter screen (AID 1963581); further: nearly all actives have a fitted effect of over 45% in size
Procedure, shortened: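 p53RE-bla HCT-116 cells, compounds added 5 h after plating and incubated 16 h at 37 C. Cytotoxicity measured in the same wells as intracellular ATP by CellTiter-Glo luminescence after 30 min at room temperature.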

[18] = p53 small molecule agonists, cell-based qHTS assay (AID 1963582; active means well fitted activation curve with a large enough effect in the signal ratio in the repeat runs, not every such curve was filed as active; the % refers to the signal ratio)
Procedure, shortened: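 p53RE-bla reporter cells, compounds added in DMSO after 5 h plating, incubated 16 h at 37 C. Beta-lactamase read via 2 h room-temperature LiveBLAzer B/G FRET substrate, fluorescence intensity.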

[19] = cAMP Responsive Elements (CRE) small molecule antagonists, cell-based qHTS assay (AID 1963591; active means well fitted inhibition curve with a large enough effect in the signal ratio in the repeat runs, not every such curve was filed as active; the % refers to the signal ratio)
Procedure, shortened: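 CRE-bla HEK293T cells plated 18 h, then given compound plus NKH477 at 0.25 uM final for 3 h at 37C. Beta-lactamase reporter read with LiveBLAzer B/G FRET substrate after 2 h at room temperature.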

[20] = target: Beta-2 adrenergic receptor (Homo sapiens) (UniProt P07550); assay: Adrenergic beta2 receptor (ADRB2) small molecule agonists, cell-based qHTS assay (AID 1963593);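 further: CHO cells stably overexpressing human ADRB2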
Procedure, shortened: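 CHO cells stably over-expressing ADRB2 were plated overnight at 37C, then dosed with compounds plus a stimulation mix containing 100uM IBMX and 25uM Ro-20-1724 for 0.5hr at room temperature. cAMP was measured by HTRF competition, 1hr.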

Chain of Gonadotropin-releasing hormone receptor (Homo sapiens) (P30968 whole entry, looked up): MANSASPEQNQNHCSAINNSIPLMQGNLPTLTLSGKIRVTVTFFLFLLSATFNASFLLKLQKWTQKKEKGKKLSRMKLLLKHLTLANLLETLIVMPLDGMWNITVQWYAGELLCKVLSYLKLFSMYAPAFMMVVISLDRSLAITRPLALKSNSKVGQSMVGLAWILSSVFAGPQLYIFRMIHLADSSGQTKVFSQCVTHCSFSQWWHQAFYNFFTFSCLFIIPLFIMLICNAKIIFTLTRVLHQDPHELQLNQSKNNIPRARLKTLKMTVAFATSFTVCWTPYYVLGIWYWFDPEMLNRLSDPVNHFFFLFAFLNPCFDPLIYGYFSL
Chain of KiSS-1 receptor (Homo sapiens) (Q969F8 whole entry, looked up): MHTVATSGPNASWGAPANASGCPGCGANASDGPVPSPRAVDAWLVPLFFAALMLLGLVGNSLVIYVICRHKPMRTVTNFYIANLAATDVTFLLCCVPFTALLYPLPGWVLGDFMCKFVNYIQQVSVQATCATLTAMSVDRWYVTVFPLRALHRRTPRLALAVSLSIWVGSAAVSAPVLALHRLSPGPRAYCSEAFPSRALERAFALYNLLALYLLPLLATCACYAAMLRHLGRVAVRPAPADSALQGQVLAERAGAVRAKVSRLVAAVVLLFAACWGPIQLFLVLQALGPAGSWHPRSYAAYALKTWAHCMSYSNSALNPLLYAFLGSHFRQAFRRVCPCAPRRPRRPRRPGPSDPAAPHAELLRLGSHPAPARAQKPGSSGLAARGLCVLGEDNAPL
Chain of Beta-2 adrenergic receptor (Homo sapiens) (P07550 whole entry, looked up): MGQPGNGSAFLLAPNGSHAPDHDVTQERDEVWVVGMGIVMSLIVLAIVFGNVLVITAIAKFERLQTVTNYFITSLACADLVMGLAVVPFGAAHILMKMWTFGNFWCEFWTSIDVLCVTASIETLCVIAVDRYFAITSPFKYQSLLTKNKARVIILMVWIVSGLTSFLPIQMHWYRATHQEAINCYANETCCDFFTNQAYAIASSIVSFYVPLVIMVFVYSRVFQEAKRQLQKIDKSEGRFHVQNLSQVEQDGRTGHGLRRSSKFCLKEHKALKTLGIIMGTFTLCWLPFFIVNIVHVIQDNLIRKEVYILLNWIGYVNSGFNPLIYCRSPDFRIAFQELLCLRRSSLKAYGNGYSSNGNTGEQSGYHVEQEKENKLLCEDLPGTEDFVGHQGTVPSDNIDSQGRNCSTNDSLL
Chain of 5-hydroxytryptamine receptor 2A (Homo sapiens) (P28223 whole entry, looked up): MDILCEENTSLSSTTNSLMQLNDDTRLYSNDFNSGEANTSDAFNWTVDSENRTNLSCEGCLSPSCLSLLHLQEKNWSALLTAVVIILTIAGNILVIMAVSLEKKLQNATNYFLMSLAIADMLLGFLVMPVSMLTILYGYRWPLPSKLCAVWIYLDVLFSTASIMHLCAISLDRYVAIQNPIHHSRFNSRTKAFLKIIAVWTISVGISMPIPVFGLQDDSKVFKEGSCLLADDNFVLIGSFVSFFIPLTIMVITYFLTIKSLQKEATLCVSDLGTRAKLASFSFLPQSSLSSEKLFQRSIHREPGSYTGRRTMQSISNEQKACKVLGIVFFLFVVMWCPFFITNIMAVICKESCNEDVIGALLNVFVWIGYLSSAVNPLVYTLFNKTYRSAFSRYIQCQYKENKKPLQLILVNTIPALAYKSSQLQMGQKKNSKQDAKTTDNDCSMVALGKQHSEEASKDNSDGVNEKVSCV
Chain of D(2) dopamine receptor (Homo sapiens) (P14416 whole entry, looked up): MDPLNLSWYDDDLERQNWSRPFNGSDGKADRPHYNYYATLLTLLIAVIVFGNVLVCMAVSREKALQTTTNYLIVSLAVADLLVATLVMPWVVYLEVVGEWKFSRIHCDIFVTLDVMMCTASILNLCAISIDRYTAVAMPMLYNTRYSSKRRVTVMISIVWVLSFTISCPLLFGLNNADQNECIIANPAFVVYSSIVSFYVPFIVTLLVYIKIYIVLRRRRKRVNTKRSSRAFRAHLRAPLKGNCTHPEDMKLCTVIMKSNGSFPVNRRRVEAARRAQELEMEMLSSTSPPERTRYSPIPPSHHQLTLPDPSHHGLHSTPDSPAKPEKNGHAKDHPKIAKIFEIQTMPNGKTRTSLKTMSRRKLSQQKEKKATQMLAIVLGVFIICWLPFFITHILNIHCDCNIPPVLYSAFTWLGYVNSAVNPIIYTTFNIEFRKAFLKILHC
Chain of Muscarinic acetylcholine receptor M1 (Homo sapiens) (P11229 whole entry, looked up): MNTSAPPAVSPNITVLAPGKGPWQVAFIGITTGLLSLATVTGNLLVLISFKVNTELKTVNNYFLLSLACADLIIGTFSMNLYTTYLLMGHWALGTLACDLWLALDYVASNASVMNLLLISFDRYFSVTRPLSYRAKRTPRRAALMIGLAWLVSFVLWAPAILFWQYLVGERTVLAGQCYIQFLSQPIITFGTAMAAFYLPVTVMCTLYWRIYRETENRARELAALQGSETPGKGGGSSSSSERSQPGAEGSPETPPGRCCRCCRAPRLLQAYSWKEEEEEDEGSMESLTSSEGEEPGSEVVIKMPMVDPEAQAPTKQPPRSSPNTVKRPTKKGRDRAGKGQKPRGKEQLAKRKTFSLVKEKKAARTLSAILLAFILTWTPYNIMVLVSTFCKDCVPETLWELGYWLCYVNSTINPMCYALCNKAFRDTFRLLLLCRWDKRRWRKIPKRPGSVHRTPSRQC

Structure (SMILES)	Potency [1]	Potency [2]	Potency [3]	Potency [4]	Potency [5]	Potency [6]	Potency [7]	Potency [8]	Potency [9]	Potency [10]	Potency [11]	Potency [12]	Potency [13]	Potency [14]	Potency [15]	Potency [16]	Potency [17]	Potency [18]	Potency [19]	Potency [20]
[Cd+2].[Cl-].[Cl-]	27.5 µM (active) and 43.3 µM (active)	inactive	inactive	inactive	inactive	inactive	inactive	inactive	inactive	inactive	inactive	inactive	inactive	inactive	–	–	–	–	–	–
CN(C)c1ccccc1	–	inactive	inactive	inactive	inactive	inactive	inactive	inactive	inactive	inactive	inactive	inactive	inactive	inactive	inactive	inactive	inactive	inactive	inactive	inactive
COP(=S)(OC)Oc1ccc(S(=O)(=O)N(C)C)cc1	inactive	inactive	–	inactive	inactive	inactive	inactive	inactive	–	–	inactive	inactive	inactive	inactive	–	–	inactive	inactive	inactive	inactive
COP(=O)(CCC(=O)NCO)OC	inactive	inactive	–	inactive	inactive	inactive	–	inactive	inactive	inactive	inactive	inactive	inactive	inactive	inactive	inactive	inactive	inactive	–	–
OCCCCO	inactive	inactive	inactive	–	inactive	inactive	inactive	inactive	inactive	inactive	inactive	inactive	inactive	inactive	inactive	inactive	inactive	inactive	inactive	inactive
NC1(c2ccccc2)CCCCC1	–	inactive	inactive	inactive	inactive	inactive	inactive	inactive	inactive	inactive	inactive	inactive	inactive	inactive	inactive	inactive	inactive	inactive	inactive	inactive
O=C(CCl)c1ccc(Cl)cc1Cl	inactive and 11.9 µM (active)	–	inactive	inactive	inactive	inactive	inactive	inactive	inactive	inactive	inactive	inactive	inactive	inactive	–	–	inactive	–	inactive	–
CCCCCCCCCCCCOS(=O)(=O)O	inactive	inactive	inactive	–	inactive	inactive	inactive	inactive and 55 µM (active) and 49 µM (active)	inactive	inactive	inactive	inactive	–	inactive	–	–	inactive	–	inactive	inactive
